Our source for the inhibition values is PubChem BioAssay.

Active and inactive are the calls of the source.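 How the source made its calls: active means inhibition above the hit cutoff set in the earlier primary screen (cut at about 27% in these data); inactive means the rest.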

Protein phosphatase methylesterase 1 (Homo sapiens), sequence (Q9Y570 whole entry, looked up): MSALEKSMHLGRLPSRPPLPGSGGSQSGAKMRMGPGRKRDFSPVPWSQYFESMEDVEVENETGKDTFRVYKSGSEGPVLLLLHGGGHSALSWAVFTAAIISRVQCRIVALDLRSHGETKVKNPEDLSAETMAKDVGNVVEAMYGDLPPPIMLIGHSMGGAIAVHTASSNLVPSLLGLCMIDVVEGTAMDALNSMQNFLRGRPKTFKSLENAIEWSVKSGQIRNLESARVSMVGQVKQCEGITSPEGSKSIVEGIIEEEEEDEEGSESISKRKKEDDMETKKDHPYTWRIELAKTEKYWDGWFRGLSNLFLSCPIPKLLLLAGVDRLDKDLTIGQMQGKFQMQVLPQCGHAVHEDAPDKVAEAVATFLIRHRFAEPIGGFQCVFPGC

The test concerns the target Protein phosphatase methylesterase 1 (Homo sapiens) (UniProt Q9Y570). As to the kind of experiment: human PME-1 methylesterase inhibition confirmation – biochemical, fluorescence polarization, FP-Rh probe, triplicate (AID 2171).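 Further: 0% = enzyme with DMSO and 100% = wells lacking PME-1.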 The conditions noted are these: recombinant PME-1, FP-Rh probe fluorescence polarization; at 5.9 µM; stronger effect = higher value.
One may read the inhibition as the change of the read-out against control, counted positive when it falls. Turning to `O=C(CNc1ccc2ccccc2c1)N/N=C/c1ccc(OC(=O)/C=C/c2ccco2)cc1`, the inhibition was 11.7% (inactive).

As for `N=c1oc2cc(O)ccc2cc1C(=O)Nc1nc2ccccc2s1`, the inhibition was 25.7% (inactive).

For `COc1ccccc1NS(=O)(=O)c1cccc(-n2c(O)c(C=Nc3ccccc3C(=O)O)c3ccccc3c2=O)c1`, the inhibition was 85.7% (active).

Take `CCOc1ccc(/C=N/Nc2cc(N3CCOCC3)nc(C)n2)c(O)c1`: the inhibition is 26.4% (active).

Take `N#CCC(=O)Nc1ccc(C(=O)OCc2ccccc2Oc2ccccc2)cc1`: the inhibition is -74.3% (inactive).

Consider `O=C1C=C(N2CCOCC2)c2ccccc2C1=O`, for which the inhibition is 41% (active).

Take `Cc1[nH]c2ccccc2c1CCNC(=O)c1ccc2c(c1[N+](=O)[O-])C(=O)c1ccccc1C2=O`: the inhibition was 30.9% (active).

Consider `COc1ccc2noc3c2c1C(=O)c1ccccc1-3`, for which the inhibition is 22.2% (inactive).

`Cc1cc(N(C)C)ccc1N=Nc1ccc2ncccc2c1`: the inhibition is 42.3% (active).

On to `CC(C)(C)n1nnnc1C(c1cccs1)N(Cc1cccnc1)Cc1ccco1` (stereo not given), for which the inhibition is 15.8% (inactive).

Consider `COc1ccc2[nH]c3c(N4CCc5ccccc5C4)ncnc3c2c1`, for which the inhibition is 30.2% (active).

`COc1ccc2oc(C(=O)OCC(=O)N3CCN(S(=O)(=O)c4ccc(C)cc4)CC3)c(C)c2c1`: the inhibition is 17.9% (inactive).

Regarding `C=CCn1c(O)c(N=Nc2ccccc2O)c2ccccc21`, the inhibition is 29.2% (active).

Consider `CCc1ccc2nc(SCC(=O)N3CC(=O)Nc4ccccc43)c(C#N)cc2c1`, for which the inhibition is 15.3% (inactive).

With `COc1cccc(NC(=O)Nc2nnc(N3CCCCC3C)s2)c1` (stereo not given), the inhibition was 50.6% (active).

As for `O=C(CSc1c(F)c(F)cc(F)c1F)Nc1ccc(C2SCCS2)cc1`, the inhibition is 5.01% (inactive).

On to `CCOC(=O)/C(=N\Nc1ccc(Cl)cc1)c1csc(Nc2ccccc2)n1`, for which the inhibition was 14.4% (inactive).

As to `CCOC(=O)C1=C(C)Nc2ccccc2N/C1=N\S(=O)(=O)c1cccc(Cl)c1`, the inhibition was 18.7% (inactive).

Take `CCCCC(=O)NC(c1ccccc1Cl)c1c(O)ccc2ccccc12` (stereo not given): the inhibition is 32.1% (active).

Regarding `CCOC(=O)Cc1csc(NC(=O)c2sc3nc4ccc(C)cc4cc3c2N)n1`, the inhibition was 21% (inactive).

Consider `O=C(N/N=C\c1ccc(COc2ccc([N+](=O)[O-])cc2)o1)c1cccc(Cl)c1`, for which the inhibition was 9.99% (inactive).

For `CCOC(=O)CCc1c(C)nc(SCCCn2c(=O)[nH]c3ccccc32)c(C#N)c1C`, the inhibition was 22.6% (inactive).

`Nc1[nH]n(-c2ccccc2)c(=O)c1N=Nc1ccc2ncsc2c1`: the inhibition is 31.1% (active).

Take `Cc1oc(-c2ccc3ccccc3c2)nc1CN(C)C(C)c1ccncn1` (stereo not given): the inhibition was 4.93% (inactive).

Take `Cc1[nH]c2c(C(=O)N3CCCC(CCC(=O)NCc4ccccc4F)C3)cccc2c1C` (stereo not given): the inhibition is 39.7% (active).

Turning to `O=C(CNc1ccccc1)N/N=C/c1c(O)ccc2ccccc12`, the inhibition is 17.1% (inactive).

As for `CC(=O)c1cc(O)c2ccccc2c1O`, the inhibition is 22.5% (inactive).

Turning to `Cc1c2cc(O)c(=O)cc-2oc2cc(O)c(O)cc12`, the inhibition is 143% (active).

On to `CCOC(=O)c1c2c3c(cccc3n(C)c1=O)C(=O)c1ccccc1-2`, for which the inhibition was 21% (inactive).

As for `Cc1sc2ncnc(OCC(=O)N3CCN(S(=O)(=O)c4ccc(Cl)cc4)CC3)c2c1C`, the inhibition is 11.1% (inactive).

Regarding `Nc1c(N2CCCC2)cc(Cl)c2nonc12`, the inhibition is 18.8% (inactive).

`O=[N+]([O-])c1cccc(N/N=C/c2cccc(O)c2O)c1`: the inhibition is 32.9% (active).

`O=C(O)c1cc(N/N=C/c2c(O)ccc3ccccc23)ccc1Cl`: the inhibition was 20.7% (inactive).

Turning to `Oc1nc(Nc2ccccc2)sc1/C=C1\C=Nc2ccccc21`, the inhibition is -2.4% (inactive).

For `O=c1[nH]c(C2CCN(S(=O)(=O)c3ccc(F)cc3)CC2)nc2c1nnn2Cc1ccc2c(c1)OCCO2`, the inhibition was 41% (active).

Turning to `COc1cc(OC)c2cc(C(=O)N/N=C/c3ccccc3O)[nH]c2c1`, the inhibition is 19.1% (inactive).

Take `Cc1ccc2[nH]c(O)c(N=NC(=O)c3ccc(NS(=O)(=O)c4cccs4)cc3)c2c1`: the inhibition is 45.9% (active).

On to `CCN(CC)C(=S)Sc1c(-c2ccccc2)c2cc(Cl)ccc2[nH]c1=O`, for which the inhibition was 39.7% (active).

For `Cc1nn(-c2ccccc2)c2sc(-c3n[nH]c(=S)o3)cc12`, the inhibition was 43.8% (active).

Turning to `O=C1/C(=C/Nc2ccc3c(c2)OCO3)CCc2ccccc21`, the inhibition was 19.5% (inactive).
